Screening data deposited in PubChem BioAssay by NMMLSC.
MEKK2 WT-MEK5 – raises or lowers MEK5 binding to wildtype human MEKK2 PB1 domain | bead flow cytometry, Alexa488-MEK5 binding to MEKK2 WT; actives lie on both sides | binding response (% of control), % at 10 µM | 290,000 tested, 1.1% active | AID 1531; in the data active = binding response below about 67% or above about 130%
GRK2 inh – inhibitors of human GRK2 displacing RNA aptamer. P25098. bead flow cytometry, FAM-aptamer displacement from GRK2. inhibition of aptamer binding, % at 10 µM. 330,000 tested, 0.59% active. AID 488847;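 active = inhibition of aptamer binding above 40%, roughly 3 SD of noise, on plates passing a quality check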;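 note: median bead fluorescence of bound FAM aptamer so fluorescent compounds give negative values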
Target sequence (P25098 whole entry, looked up): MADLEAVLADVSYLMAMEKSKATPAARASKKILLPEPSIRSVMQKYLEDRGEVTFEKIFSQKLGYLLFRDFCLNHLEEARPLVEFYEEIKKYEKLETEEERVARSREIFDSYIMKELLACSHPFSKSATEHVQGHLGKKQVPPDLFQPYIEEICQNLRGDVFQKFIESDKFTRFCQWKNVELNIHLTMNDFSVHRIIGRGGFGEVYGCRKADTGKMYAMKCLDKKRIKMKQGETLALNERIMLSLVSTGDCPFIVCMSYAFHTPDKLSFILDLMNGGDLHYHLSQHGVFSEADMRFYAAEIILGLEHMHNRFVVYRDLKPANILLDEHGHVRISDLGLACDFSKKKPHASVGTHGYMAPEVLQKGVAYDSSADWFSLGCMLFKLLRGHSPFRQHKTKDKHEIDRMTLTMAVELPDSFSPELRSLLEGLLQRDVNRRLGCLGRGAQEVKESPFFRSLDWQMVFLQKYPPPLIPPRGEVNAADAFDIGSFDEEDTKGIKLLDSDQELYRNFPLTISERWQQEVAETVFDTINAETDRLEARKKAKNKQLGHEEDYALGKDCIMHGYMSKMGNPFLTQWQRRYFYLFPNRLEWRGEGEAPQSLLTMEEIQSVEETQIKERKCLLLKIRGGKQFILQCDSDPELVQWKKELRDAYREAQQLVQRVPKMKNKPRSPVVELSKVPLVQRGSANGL
MEKK2mut PB1 HTS – signal of MEK5 binding to mutant human MEKK2 PB1 domain; bead flow cytometry, Alexa488-MEK5 binding to MEKK2 mutant; percent response, % at 10 µM; 290,000 tested, 0.35% active; AID 1530; in the data active = percent response above about 24%, passing the limit was not always enough
Beta2AR agonist – agonists of human beta-2 adrenergic receptor inducing internalization. P07550. Am2.2-beta2AR cells, FAP receptor internalization, flow cytometry. response, % (test concentration not listed). 340,000 tested, 0.43% active. AID 504454;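 active = response above a set limit, near 3 SD of response in nonfluorescent compounds, cut at about 42% in these data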
MEKK3 PB1 HTS – raises or lowers MEK5 binding to the human MEKK3 PB1 domain; Q99759; bead-based flow cytometry, Alexa488-MEK5 binding to MEKK3; actives lie on both sides; 0 = blocked by unlabeled MEK5, 100 = vehicle; binding response (% of control), % at 10 µM; 290,000 tested, 1.4% active; AID 1529;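 active = binding response more than 3 SD above or below the average of its plate-row segment, actives on both sides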;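 note: Alexa488 bead fluorescence after subtracting the streptavidin-only scavenger bead signal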
MEKK2wt confirm – raises or lowers MEK5 binding to wildtype human MEKK2, retest; shares compounds with MEKK3 PB1 HTS; bead flow cytometry, Alexa488-MEK5 binding to MEKK2 WT; actives lie on both sides; binding response (% of control), % at 10 µM; 5,900 tested, 2.4% active; AID 1892; in the data active = binding response below about 16% or above about 210%; inactive = in between
MEKK2mut-MEK5 – signal of MEK5 binding to mutant human MEKK2, retest; AID 1893; 5,900 tested, 2% active; shares compounds with MEKK3 PB1 HTS; bead flow cytometry, Alexa488-MEK5 binding to MEKK2 mutant; percent response, % at 10 µM; in the data active = percent response mostly above about 71%, no sharp cut-off; inactive = mostly below about 38%;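 note: higher means compound restores mutant binding toward wildtype level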
MEKK3 confirm – MEKK3-MEK5 PB1 inhibition, single concentration confirmation; 5,900 tested, 1.8% active; AID 1894; binding response (% of control), % at 10 µM; shares compounds with MEKK3 PB1 HTS; bead flow cytometry, Alexa488-MEK5 binding to MEKK3; hits give low values;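 active = binding response below 72% of control, or above a set upper limit, though filed actives all read lower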;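 note: lower values mean stronger disruption of MEK5 binding to MEKK3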
A number is an active result; 0 = inactive; - = no result given; [ ] = remark or other dose. Rows were chosen to be rich in hits. Some 2.9% of all compounds tested hit in one or more screens of this group.

SMILES | MEKK2 WT-MEK5 | GRK2 inh | MEKK2mut PB1 HTS | Beta2AR agonist | MEKK3 PB1 HTS | MEKK2wt confirm | MEKK2mut-MEK5 | MEKK3 confirm
Cc1ccnc(S(=O)(=O)Cc2ccc([N+](=O)[O-])cc2)n1 | 0 | 0 | 0 | 0 | 0 | - | - | -
CCN(CC)CCN(C(=O)c1ccc(S(=O)(=O)N(C)C2CCCCC2)cc1)c1nc2c(C)cccc2s1 | 0 | 0 | 0 | 0 | 0 | - | - | -
CCCN(CC(=O)Nc1cc(Cl)ccc1Cl)C(=O)CN1C(=O)C2CCCCC2C1=O (configuration not stated) | 0 | 0 | 0 | 0 | 0 | - | - | -
O=C(COC(=O)C1CCC(=O)N1)Nc1ccccc1Br (configuration not stated) | 0 | 0 | 0 | 0 | 128.0 | 0 | 0 | 0
CCSc1nnc(NC(=O)C2Cc3ccccc3CN2S(=O)(=O)CC)s1 (configuration not stated) | 16[inhibitor] | 0 | 0 | 0 | 12[inhibitor] | 0 | 0 | 0
O=C(Cn1nc(CNc2ccc(Cl)cc2)[n+]2c1CCCCC2)c1ccc(Br)cc1 | 0 | 0 | 0 | 0 | 0 | - | - | -
O=C(O)C(Cc1ccccc1)N1C(=O)/C(=C/C=C/c2ccco2)SC1=S (configuration not stated) | 40[inhibitor] | - | 0 | 0 | 37[inhibitor] | 0 | 0 | 0
COc1ccc(C2c3c(ccc4ccccc34)Oc3ncn4nc(-c5ccco5)nc4c32)cc1 (configuration not stated) | 0 | 0 | 0 | 0 | 0 | - | - | -
CN(CC(=O)NCCc1ccc(F)cc1)Cc1cccc(Cl)c1 | 6.0[inhibitor] | 0 | 0 | 0 | 5.0[inhibitor] | 0 | 0 | 0
O=C(COc1c(F)c(F)cc(F)c1F)NC(=O)NC1CCCC1 | 0 | 0 | 0 | 0 | 56[inhibitor] | 0 | 0 | 0
N#CC(C#N)=CC1=C2OC(c3ccccc3)=CC(c3ccccc3)=C2CCC1 | 72[inhibitor] | 0 | 0 | 0 | 74[inhibitor] | 0 | 0 | 0
CC(=O)c1cccc(NC(=O)CCC2CCCC2)c1 | 2.0[inhibitor] | 0 | 0 | 0 | 2.0[inhibitor] | 0 | 0 | 0
COc1ccc(-c2nnc(SCC(=O)N3CCCC3=O)n2N)cc1OC | - | 0 | - | 0 | - | - | - | -
Cc1ccccc1-n1nc(C)c2cc(C(=O)N3CCOCC3)sc21 | 211 | 0 | 0 | 0 | 0 | 0 | 0 | 0
CN(C)CCN(C(=O)c1ccc(C(=O)c2ccccc2)cc1)c1nc2cc3c(cc2s1)OCCO3 | 0 | 0 | 0 | 0 | 0 | - | - | -
CCc1nnc(NC(=O)CN2C(=O)/C(=C/c3cc(OC)c(OC)c(OC)c3)SC2=S)s1 | 0 | 0 | 0 | 0 | 159 | 0 | 0 | 0
C#CCOCCOCCOCCNc1nc(N2CCN(C(=O)[C@H]([C@@H](C)CC)n3cc([C@@H](N)Cc4ccc(O)cc4)nn3)CC2)nc(N2CCN(C(=O)[C@H](CCCCN)n3cc([C@@H](N)C(C)CC)nn3)CC2)n1 (some centres not stated) | 176 | 0 | 0 | 0 | 0 | 0 | 0 | 0
Cn1ccnc1Sc1ccc(C=O)cc1[N+](=O)[O-] | 0 | 0 | 0 | 0 | 74[inhibitor] | 0 | 0 | 0
O=[N+]([O-])c1cccc(/C(=N/N=C/c2ccccc2Br)C23CN4CN(CN(C4)C2)C3)c1 | 0 | 0 | 0 | 0 | 0 | - | - | -
CN(C)CCCN(C(=O)c1ccc2c(c1)CCCC2)c1nc2ccc(F)cc2s1 | 142 | 0 | 0 | 0 | 138 | 0 | 0 | 0
CN(CC(O)Cn1c2ccccc2c2ccccc21)S(C)(=O)=O (configuration not stated) | 0 | 0 | 0 | 0 | 0 | - | - | -
CCc1cc(C(=O)N2CCN(S(=O)(=O)c3cc(C)ccc3C)CC2)sc1C | - | 0 | - | 0 | - | - | - | -
Cc1ccc(Nc2nnc(SCC(=O)c3ccc(Br)s3)s2)c(C)c1 | 0 | 0 | 0 | 0 | 72[inhibitor] | 0 | 0 | 0
O=C(CNCCC1=CCCCC1)Nc1ccc(N2CCCCCC2)cc1 | 188.0 | 0 | 0 | 0 | 0 | 0 | 0 | 0
CCC(=O)Nc1ccc(N2CCOCC2)c(S(=O)(=O)Nc2ccc(OC)cc2)c1 | 0 | 0 | 0 | 0 | 0 | - | - | -
SMILES | MEKK2 WT-MEK5 | GRK2 inh | MEKK2mut PB1 HTS | Beta2AR agonist | MEKK3 PB1 HTS | MEKK2wt confirm | MEKK2mut-MEK5 | MEKK3 confirm
COc1ccc(CC(=O)N2CCN=C2SCc2ccc([N+](=O)[O-])cc2)cc1 | 0 | 0 | 0 | 0 | 130 | 0 | 0 | 0
NC(=O)CSc1nnc(Cc2ccc3c(c2)OCO3)o1 | 0 | 0 | 0 | 0 | 143.0 | 1.0[inhibitor] | 0 | 2.0
Cc1cc2nc3ccc(=[N+](C)C)cc-3sc2cc1N | 0 | - | 0 | 0 | 0 | - | - | -
COc1ccc(C(=O)Nc2ccccc2N2CCOCC2)cc1S(=O)(=O)N1CCCC1 | - | 0 | - | 0 | - | - | - | -
COc1cccc(NC(=S)NCCN2CCOCC2)c1 | 0 | 0 | 0 | 0 | 141 | 0 | 0 | 0
COc1ccc(C(=O)NCc2nnc(SCC(=O)Nc3cc(C)on3)o2)cc1OC | 0 | 0 | 0 | 0 | 0 | - | - | -
COc1ccc(C)cc1Nc1n[n+](-c2ccccc2)c(-c2ccc(N(C)C)cc2)s1 | 142.0 | 0 | 46.0 | 0 | 0 | 0 | 0 | 0
O=S(OCCN1CCCC1)C(c1ccccc1)c1ccccc1 (configuration not stated) | - | - | - | 0 | - | - | - | -
CCOC(=O)c1c(NC(=O)c2ccc(N3C(=O)[C@@H]4[C@H](C3=O)[C@H]3C=C[C@@H]4C3)cc2)sc2c1CCCC2 | 0 | 0 | 0 | 0 | 145 | 0 | 0 | 0
CC(CC(=O)NNC(=O)c1ccncc1)c1ccccc1 (configuration not stated) | - | 0 | - | 0 | - | - | - | -
COc1cccc(-c2noc(-c3ccc(Cl)nc3)n2)c1 | 0 | 0 | 0 | 0 | 0 | - | - | -
CCC(c1nc2ccccc2c(=O)n1CCCn1ccnc1)N1C(=O)c2ccccc2C1=O (configuration not stated) | 0 | 0 | 0 | 0 | 77[inhibitor] | 0 | 0 | 0
Cc1nn(C)c(NC(=O)c2ccc([N+](=O)[O-])cc2)c1Cl | 0 | 0 | 0 | 0 | 0 | - | - | -
Cc1c(C(=O)N2CCC[C@H]2CO)oc2c(F)cccc12 | 0 | 0 | 0 | 0 | 0 | - | - | -
C/C(=N\NC(=O)Cc1ccc(Cl)cc1)c1cccnc1 | 0 | 0 | 0 | 0 | 0 | - | - | -
Cc1ccc(OCc2ccc(C#N)cc2)c(C(=O)c2cc(C#N)c(=O)n(C3CC3)c2)c1 | 0 | 0 | 52 | 0 | 0 | 0 | 0 | 0
C#CCOCCOCCOCCNc1nc(N2CCN(C(=O)[C@H]([C@@H](C)CC)n3cc([C@@H](N)CC(C)C)nn3)CC2)nc(N2CCN(C(=O)[C@H]([C@@H](C)CC)n3cc([C@@H](N)CC(C)C)nn3)CC2)n1 | 223 | 0 | 87 | 0 | 0 | 0 | 0 | 0
CN(C)CCCN(C(=O)COc1ccccc1)c1nc2cc3c(cc2s1)OCCO3 | 0 | 0 | 0 | 0 | 0 | - | - | -
CCOC(=O)/C(=N/Nc1ccccc1)c1csc(Nc2ccccc2)n1 | 0 | 0 | 0 | 0 | 0 | - | - | -
CN(C)CCCNc1cc(C(C)(C)C)nc2c(-c3ccc(Cl)cc3)cnn12 | 190 | 0 | 0 | 0 | 0 | 250 | 89 | 0
CC(NCCCOc1cccc2ccccc12)c1ccccc1 (configuration not stated) | 175 | 0 | 0 | 0 | 0 | 0 | 0 | 0
CN(C)CCCN(C(=O)c1ccc2c(c1)CCCC2)c1nc2cc3c(cc2s1)OCO3 | 154 | 0 | 0 | 0 | 0 | 0 | 0 | 0
